Measured values taken from PubChem BioAssay (NCATS).
Where “and” joins values, the source holds several entries; their conditions need not be identical. Equal entries are not always repeated. Records with an inconclusive call do not appear. Calls of active or inactive are those of the source. Unless noted, the call rests on the fitted dose curve; in most records, active means well fitted curve in the direction sought with a large enough effect; inconclusive means small, poorly fitted or top-dose-only effect, or another doubt; inactive means no such curve, though single readings can be large; an effect the other way counts as inactive or inconclusive.

Key:
[1] = target: Glutathione peroxidase 1 (Homo sapiens) (UniProt P07203); test: Primary qHTS Assay for Inhibitors of Recombinant Selenoprotein Glutathione Peroxidase 1 (GPX1) (AID 1845191); details: recombinant GPX1, GR-coupled NADPH fluorescence, 15 min; series mostly up to 48.8 µM; further: nearly all actives have a fitted effect of over 65% in size
Glutathione peroxidase 1 (Homo sapiens), sequence (P07203 whole entry, looked up): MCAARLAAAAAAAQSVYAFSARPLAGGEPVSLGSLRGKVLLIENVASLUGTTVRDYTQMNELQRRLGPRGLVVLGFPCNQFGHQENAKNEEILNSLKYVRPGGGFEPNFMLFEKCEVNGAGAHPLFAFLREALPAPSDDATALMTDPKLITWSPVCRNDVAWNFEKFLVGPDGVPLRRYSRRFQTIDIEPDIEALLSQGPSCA
Method in brief: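 GR-coupled readout: NADPH consumption tracked by fluorescence, ex 340/em 450 nm, at t=0 and after 15 min at RT. Final mix 10 nM GPX1, 1 mM GSH, 0.5 mM CHP, 0.5 mM NADPH, 100 nM GR, 0.01% BSA, following 30 min enzyme–compound preincubation.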

[2] = target: Phospholipid hydroperoxide glutathione peroxidase GPX4 (Homo sapiens) (UniProt P36969); test: Primary qHTS Assay for Inhibitors of Recombinant Selenoprotein Glutathione Peroxidase 4 (GPX4) (AID 1845192); details: recombinant GPX4, GR-coupled NADPH fluorescence, 15 min; series mostly up to 50 µM; further: nearly all actives have a fitted effect of over 65% in size; further: potency means the concentration at half of the fitted maximal effect
Phospholipid hydroperoxide glutathione peroxidase GPX4 (Homo sapiens), sequence (P36969 whole entry, looked up): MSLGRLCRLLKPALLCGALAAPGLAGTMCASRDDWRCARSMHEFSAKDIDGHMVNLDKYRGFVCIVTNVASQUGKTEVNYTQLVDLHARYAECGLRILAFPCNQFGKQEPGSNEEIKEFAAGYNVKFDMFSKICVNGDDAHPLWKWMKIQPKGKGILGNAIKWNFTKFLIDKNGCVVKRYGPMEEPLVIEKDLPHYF
Method in brief: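 Steps: GPX4 plus compound, 30 min RT; add GR/GSH/NADPH master mix; start with cumene hydroperoxide; read 340/450 nm fluorescence at 0 and 15 min. Finals were 200 nM GPX4, 1 mM GSH, 0.5 mM CHP, 0.5 mM NADPH, 100 nM GR.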

[3] = qHTS drug screen for cell cycle checkpoint inhibitors in PARPi-resistant BRCA-mutant ovarian cancer cell lines. (AID 1963452; calls by dose curve; further: potency means the concentration at half of the fitted maximal effect); details: PEO1/OlaR viability, CellTiter-Glo luminescence, 96 h; for Z-AUC: stronger effect = lower value
Method in brief: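 PEO1, PEO4 and PEO1/OlaR ovarian cancer cells, 600 per well, exposed 96 h at 37C to a dilution series. Viability read by CellTiter-Glo luminescence, normalized to DMSO and empty wells; activity summarized as Z-AUC.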

[4] = Cell Viability - BJ (AID 421; calls by dose curve;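 further: potency means the concentration at half of the fitted maximal effect; cells exposed to compound for 40 hours at 37 °C before readout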); details: BJ fibroblast viability, qHTS
Method in brief: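 Cytotoxicity as drop in intracellular ATP (CellTiter-Glo, 20 min RT) after 40 hr compound exposure of BJ fibroblasts at 37 °C. Titrations scaled between DMSO and 100 uM tamoxifen, Hill-fitted for AC50.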

[5] = Cell Viability - MRC5 (AID 434; calls by dose curve;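 further: potency means the concentration at half of the fitted maximal effect; cells exposed to compound for 40 hours at 37 °C; potency reflects cytotoxicity seen as loss of intracellular ATP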); details: MRC5 lung fibroblast viability, qHTS
Method in brief: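 ATP luminescence read-out (CellTiter-Glo, 20 min RT) after 40 hr, 37 °C compound exposure of 1500 MRC5 cells/well. Data normalized to DMSO (basal) and 100 uM tamoxifen (100% inhibition); AC50 from standard Hill equation.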

[6] = Cell Viability - SK-N-SH (AID 435; calls by dose curve; further: potency means the concentration at half of the fitted maximal effect); details: SK-N-SH neuroblastoma cell viability qHTS
Method in brief: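 qHTS cytotoxicity: CellTiter-Glo ATP luminescence after 40 h compound exposure of human neuroblastoma SK-N-SH cells at 37 °C. AC50 derived by Hill-equation fitting, with DMSO as basal and 100 uM tamoxifen as full inhibition.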

[7] = target: Mitogen-activated protein kinase 10 (Mus musculus) (UniProt Q61831); test: JNK3 AlphaScreen Assay (AID 530; active means well fitted curve in either direction with a large enough effect, not every such curve was filed as active;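 further: kinase came from lysate of stimulated human HepG2 cells; signal reports phosphorylation of biotinylated GST-cJun 1-79 at Ser73 with 10 µM ATP; on the % scale 0 is the no-effect control and ±100 the full control effect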); details: JNK3 lysate, c-Jun phosphorylation; series mostly up to 57.1 µM
Method in brief: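 Activity was read by AlphaScreen after JNK3-containing HepG2 lysate (cytokine pre-activated) phosphorylated biotinylated GST-cJun with 10 uM ATP at room temperature. Phospho-Ser73 cJun antibody with Protein-A acceptor beads provided detection.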

[8] = Cell Viability - Mesenchymal (AID 546); details: mesenchymal cells viability, qHTS; activity change, negative = cytotoxicity: at 91.7 µM (top of the series);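 further: cells exposed to compound for 40 hours before reading; 0% = DMSO only and -100% = 100 µM tamoxifen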
Method in brief: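 Human renal mesenchymal cells (glomerulus-derived), 1000 cells/well, 5 hr 37 °C pre-incubation; compound 40 hr, 37 °C; CellTiter-Glo, 20 min RT; luminescence; AC50 via Hill equation.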

[9] = target: Cytochrome P450 3A4 (Homo sapiens) (UniProt P08684); test: qHTS Assay for Inhibitors and Substrates of Cytochrome P450 3A4 (AID 884); details: recombinant CYP3A4, Luciferin-PPXE luminescence; series mostly up to 57.1 µM; further: on the % scale 0 is the no-effect control and ±100 the full control effect; nearly all actives have a fitted effect of over 50% in size
Cytochrome P450 3A4 (Homo sapiens), sequence (P08684 whole entry, looked up): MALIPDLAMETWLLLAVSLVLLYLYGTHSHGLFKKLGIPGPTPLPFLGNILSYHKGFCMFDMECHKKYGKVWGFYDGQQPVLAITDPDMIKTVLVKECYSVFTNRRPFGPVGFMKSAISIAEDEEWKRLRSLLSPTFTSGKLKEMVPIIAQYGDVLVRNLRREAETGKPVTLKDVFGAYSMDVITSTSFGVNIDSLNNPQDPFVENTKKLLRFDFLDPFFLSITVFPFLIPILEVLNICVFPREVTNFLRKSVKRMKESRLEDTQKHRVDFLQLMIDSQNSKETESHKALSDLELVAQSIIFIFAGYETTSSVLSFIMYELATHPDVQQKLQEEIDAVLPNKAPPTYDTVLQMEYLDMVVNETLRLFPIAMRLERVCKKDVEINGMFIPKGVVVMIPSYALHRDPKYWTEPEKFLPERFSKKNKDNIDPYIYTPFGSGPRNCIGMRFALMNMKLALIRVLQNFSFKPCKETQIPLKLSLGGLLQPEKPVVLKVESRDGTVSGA
Method in brief: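 Luminescent readout of luciferin produced by CYP3A4 (20 nM) dealkylation of Luciferin-PPXE, 25 uM (its KM). NADPH-driven reaction ran 60 min at RT after 10 min compound preincubation; data scaled to 57 uM ketoconazole as 100% inhibition.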

[10] = qHTS Assay for Identification of Small Molecule Inducers of Hypoxia Response (AID 2120; active means well fitted curve in the direction sought with a large enough effect in the signal ratio, with a control signal flat, not every such curve was filed as active; the % refers to the signal ratio; further: 0% is about no effect); details: hypoxia response reporter cells, beta-lactamase ratio readout; series mostly up to 104 µM
Method in brief: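 Cell-based qHTS for reporter induction: hypoxia response element controlled beta-lactamase in ME-180 cells. Compounds incubated 17 h at 37 degrees C; activity from blue/green (460/530 nm) ratio, inducers ranked by AC50.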

[11] = target: Peroxisome proliferator-activated receptor gamma (Homo sapiens) (UniProt P37231); test: qHTS assay for small molecule agonists of peroxisome proliferator-activated receptor gamma signaling (AID 588536; active means well fitted curve in the direction sought with a large enough effect in the signal ratio, with a control signal flat, not every such curve was filed as active; the % refers to the signal ratio;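 further: 0% = DMSO basal wells and 100% = rosiglitazone at 2 µM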); details: HEK293 PPARg-UAS-bla, beta-lactamase ratio, 16 h, percent of rosiglitazone response, DMSO as zero; series mostly up to 76.7 µM
Peroxisome proliferator-activated receptor gamma (Homo sapiens), sequence (P37231 whole entry, looked up): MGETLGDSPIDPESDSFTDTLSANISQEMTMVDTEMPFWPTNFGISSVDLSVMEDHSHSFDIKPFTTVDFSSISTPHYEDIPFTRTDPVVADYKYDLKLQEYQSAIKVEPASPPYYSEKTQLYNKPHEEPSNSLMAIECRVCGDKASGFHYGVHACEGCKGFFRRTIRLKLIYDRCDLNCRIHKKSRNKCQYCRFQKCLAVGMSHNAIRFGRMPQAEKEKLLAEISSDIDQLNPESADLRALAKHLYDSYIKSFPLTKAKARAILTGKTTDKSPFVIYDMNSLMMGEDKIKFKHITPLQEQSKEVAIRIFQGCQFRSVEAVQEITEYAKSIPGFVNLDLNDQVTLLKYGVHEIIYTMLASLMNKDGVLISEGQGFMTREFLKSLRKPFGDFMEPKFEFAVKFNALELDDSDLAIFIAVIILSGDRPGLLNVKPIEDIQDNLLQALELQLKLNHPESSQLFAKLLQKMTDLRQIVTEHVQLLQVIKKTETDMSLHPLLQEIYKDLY
Method in brief: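 This is an agonist-mode beta-lactamase reporter assay in HEK293 PPAR-gamma-UAS-bla cells with 1% charcoal/dextran FBS. Compound titrations ran 16 h at 37 C before CCF4 detection. EC50 and efficacy are Hill fits scaled to 2 uM rosiglitazone (100%) and DMSO basal.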

[12] = target: Thyroid hormone receptor beta (Homo sapiens) (UniProt P10828); test: qHTS assay for small molecule agonists of thyroid hormone receptor beta signaling (AID 588545; calls by dose curve); details: TR-UAS-bla GripTite HEK 293, beta-lactamase ratio, agonist mode, 18 h, percent of T3 response, DMSO as zero; series mostly up to 76.7 µM
Thyroid hormone receptor beta (Homo sapiens), sequence (P10828 whole entry, looked up): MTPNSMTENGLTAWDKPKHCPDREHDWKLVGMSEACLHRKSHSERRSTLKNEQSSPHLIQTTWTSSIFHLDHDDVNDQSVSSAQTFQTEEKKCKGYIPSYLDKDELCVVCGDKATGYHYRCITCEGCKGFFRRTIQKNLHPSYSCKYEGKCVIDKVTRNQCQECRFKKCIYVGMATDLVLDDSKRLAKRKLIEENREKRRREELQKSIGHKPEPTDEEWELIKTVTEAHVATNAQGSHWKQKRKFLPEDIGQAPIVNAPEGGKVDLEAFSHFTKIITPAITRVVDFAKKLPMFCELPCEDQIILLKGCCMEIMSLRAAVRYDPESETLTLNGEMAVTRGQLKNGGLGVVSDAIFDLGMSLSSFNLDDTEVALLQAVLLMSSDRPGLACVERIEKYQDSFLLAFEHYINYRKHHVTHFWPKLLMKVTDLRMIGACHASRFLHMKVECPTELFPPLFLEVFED
Method in brief: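 Agonist activity was read as beta-lactamase CCF4 fluorescence (405 ex, 460/530 em), scaled between DMSO (0%) and 10 nM T3 (100%), then Hill-fitted for EC50 and efficacy. HEK 293 TR-UAS-bla cells in 2% charcoal/dextran FBS medium were exposed 18 h at 37 C.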

[13] = qHTS assay for small molecule antagonists of retinoid X receptor alpha signaling (AID 588546); details: HEK293T RXRa-UAS-bla, beta-lactamase ratio, antagonist mode; measured here: W530 green channel, cytotoxicity proxy;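 further: cells stimulated with 9-cis-retinoic acid as agonist; on the % scale 0 is the no-effect control and ±100 the full control effect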
Method in brief: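 Beta-lactamase reporter inhibition, read as CCF4 fluorescence ratio (ex 405, em 460/530 nm) after 2 h at RT. HEK293T UAS-bla cells, 2500/well, were stimulated with 9-cis-RA at 500 or 100 nM final alongside test compound for 18 h at 37 C.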

[14] = qHTS assay for environmental chemicals that activate the Aryl hydrocarbon Receptor (AhR) signaling pathway (AID 651777); details: 1A2-DRE human hepatoma cells, luciferase, 24 h; activation: stronger effect = higher value; further: % of control where 0% means no effect; nearly all actives have a fitted effect of over 15% in size
Method in brief: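 1A2-DRE human hepatoma reporter line; 1,200 cells/well; cmpd or DMSO 24 h, 37 C/5% CO2; One-Glo 30 min RT; luciferase lum.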

[15] = target: Peroxisome proliferator-activated receptor alpha (Homo sapiens) (UniProt Q07869); test: qHTS assay for small molecule agonists of the peroxisome proliferator-activated receptor alpha (PPARalpha) signaling pathway (AID 651778); details: PathHunter PPARalpha complementation, chemiluminescence, 6 h; max response: stronger effect = higher value; further: % of control where 0% means no effect
Peroxisome proliferator-activated receptor alpha (Homo sapiens), sequence (Q07869 whole entry, looked up, the tested form may be a part): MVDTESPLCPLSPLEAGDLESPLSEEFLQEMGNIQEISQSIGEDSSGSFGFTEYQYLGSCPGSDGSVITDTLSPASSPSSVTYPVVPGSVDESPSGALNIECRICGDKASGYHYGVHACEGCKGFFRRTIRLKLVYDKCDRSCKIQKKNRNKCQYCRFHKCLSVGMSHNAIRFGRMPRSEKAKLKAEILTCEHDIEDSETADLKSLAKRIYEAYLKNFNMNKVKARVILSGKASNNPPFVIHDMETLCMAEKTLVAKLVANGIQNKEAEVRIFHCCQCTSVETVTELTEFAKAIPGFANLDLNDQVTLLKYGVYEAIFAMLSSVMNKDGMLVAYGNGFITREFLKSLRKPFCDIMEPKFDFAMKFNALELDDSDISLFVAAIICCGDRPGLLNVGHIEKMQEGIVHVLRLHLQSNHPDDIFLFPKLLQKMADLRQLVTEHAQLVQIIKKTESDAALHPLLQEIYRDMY
Method in brief: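 Enzyme-fragment complementation assay in which ligand-bound PPARalpha translocates and forms an active enzyme that generates chemiluminescence. Cells were plated overnight, exposed to compound for 6 hr at 37 C, and then given detection reagent for 60 min at room temperature.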

[16] = qHTS assay for small molecule agonists of the antioxidant response element (ARE) signaling pathway measured by Nrf2-dependant transcriptional activity (AID 720636; active means well fitted curve in the direction sought with a large enough effect in the repeat runs; an effect the other way counts as inactive or inconclusive;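 further: HepG2 cells with an ARE-driven luciferase reporter; % of control where 0% means no effect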); details: ARE-luc HepG2, Nrf2 luciferase reporter, 16 h; series mostly up to 92.4 µM
Method in brief: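 Cells: ARE-luc HepG2 with Nrf2-responsive luciferase. Medium contained 1% dialyzed FBS. Compound exposure lasted 16 hr at 37 C and 5% CO2, followed by ONE-Glo luciferase detection.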

[17] = qHTS assay for cell viability of HEK293 cells (AID 743288); details: ATP luminescence (CellTiter-Glo), 18 h; max response: stronger effect = lower value; further: on the % scale 0 is the no-effect control and ±100 the full control effect; nearly all actives have a fitted effect of over 50% in size
Method in brief: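 Readout is luciferase-coupled ATP content (CellTiter-Glo luminescence, 30 min room temperature) as a measure of metabolically competent cells. Parental HEK293 cells were plated 5 h or more before compound addition, then treated 18 h at 37 C.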

[18] = qHTS assay for cell viability of the p53RE-bla HCT-116 cell line (AID 743292); details: p53RE-bla HCT-116 viability, ATP luminescence, 16 h; series mostly up to 95 µM; further: on the % scale 0 is the no-effect control and ±100 the full control effect; nearly all actives have a fitted effect of over 55% in size
Method in brief: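 HCT-116 p53RE-bla cells seeded 4,000/well; 5 h at 37 C; compound (DMSO) added; 16 h at 37 C; CellTiter-Glo added, 30 min RT; luminescence read.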

[19] = target: Luciferin 4-monooxygenase (Photinus pyralis) (UniProt P08659); test: Biochemical firefly luciferase enzyme assay for NPC (AID 624030);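 further: purified P. pyralis luciferase at 10 nM with luciferin and ATP substrate; 0% = DMSO and -100% = full luciferase inhibition by PTC124 control; nearly all actives have a fitted effect of over 70% in size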; details: purified P. pyralis luciferase, luminescence, 5 min; series mostly up to 58.6 µM
Luciferin 4-monooxygenase (Photinus pyralis), sequence (P08659 whole entry, looked up): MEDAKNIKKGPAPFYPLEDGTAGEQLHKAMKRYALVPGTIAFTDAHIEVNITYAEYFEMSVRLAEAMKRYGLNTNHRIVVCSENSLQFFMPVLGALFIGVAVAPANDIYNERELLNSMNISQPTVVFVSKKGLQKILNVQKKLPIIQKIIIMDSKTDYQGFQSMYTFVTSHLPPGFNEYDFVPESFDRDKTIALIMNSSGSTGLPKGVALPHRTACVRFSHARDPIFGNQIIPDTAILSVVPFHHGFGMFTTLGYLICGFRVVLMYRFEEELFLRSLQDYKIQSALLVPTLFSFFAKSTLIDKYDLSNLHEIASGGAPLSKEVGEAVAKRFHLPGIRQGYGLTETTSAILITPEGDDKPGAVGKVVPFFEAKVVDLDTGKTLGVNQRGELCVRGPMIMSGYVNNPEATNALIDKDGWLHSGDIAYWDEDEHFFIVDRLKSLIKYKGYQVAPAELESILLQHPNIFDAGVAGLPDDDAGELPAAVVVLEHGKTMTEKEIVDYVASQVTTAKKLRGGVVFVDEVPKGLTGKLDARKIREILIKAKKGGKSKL
Method in brief: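 Purified P. pyralis luciferase at 10 nM in 50 mM Tris Acetate (final), luminescence read within 5 minutes of enzyme addition to compounds. Activity normalised to PTC124 versus DMSO; concentration-response curves classed by r2, magnitude and activity.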

[20] = qHTS profiling for inhibitors of Plasmodium falciparum proliferation (AID 504749); further: potency means the concentration at half of the fitted maximal effect; nearly all actives have a fitted effect of over 60% in size; details: P. falciparum in erythrocytes, SYBR Green DNA, 72 h
Method in brief: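 Each compound contacts P. falciparum-infected red blood cells for 72 h at 37 C; lysis buffer (Tris, EDTA, saponin, Triton X, SYBR Green I) is added and fluorescence measured next morning; values normalized to controls.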

[21] = measured here: PEO1 parental Z-AUC

Q: Which Potency [1] does the source give for `CNC(=O)c1ccccc1Nc1nc(Nc2ccc3c(c2OC)CCC[C@H](N2CCN(CCO)CC2)C3)ncc1Cl` here?
A: inactive

Q: What about the Potency [2] of the same molecule?
A: inactive

Q: And the Z-AUC [3]?
A: -0.709 (inactive)

Q: What about the Z-AUC [3, 21] of the same molecule?
A: -0.531

Q: What about the Z-AUC ([3]; measured here: PEO4 Z-AUC) of the same molecule?
A: -0.58

Q: Which results are given for `CC(C)(O)C1CCC(Nc2ccc3ncc(-c4cccc(C(F)(F)F)c4)n3n2)CC1` (stereo not given)?
A: Potency [1]: inactive; Potency [3]: 5.49 µM (active); Z-AUC [3, 21]: -1.03; Z-AUC ([3]; measured here: PEO4 Z-AUC): -1.21

Q: For `CCCCCCCCCC(=O)OCCN1CCN(CC/C=C2/c3ccccc3Sc3ccc(Cl)cc32)CC1`, which Potency [2] is on record?
A: 2.24 µM (active)

Q: Which results are given for `O=C(O)c1ccccc1C(c1ccc(O)cc1)c1ccc(O)cc1`?
A: Potency [4]: > 92 µM (inactive); Potency [5]: > 92 µM (inactive); Potency [6]: > 92 µM (inactive); Potency [7]: inactive; activity change, negative = cytotoxicity [8]: 8.62% (inactive); Potency [9]: inactive; outcome [10]: inactive; outcome [11]: inactive; outcome [12]: inactive; max response [13]: -15.7% and -6.86%; activation [14]: 2.69% (inactive) and 0.36% (inactive); max response [15]: 0.608% (inactive) and -3.85% (inactive); Potency [16]: inactive; max response [17]: -11.1% (inactive) and 2.2% (inactive); Potency [18]: inactive; Potency [1]: inactive; Potency [2]: inactive

Q: Which Potency [2] does the source give for `C[C@H]1O[C@]2(CS1)CN1CCC2CC1` here?
A: inactive

Q: Which Potency [19] does the source give for `Nc1nc(Cl)nc2c1ncn2C1CC(O)C(CO)O1` (stereo not given) here?
A: inactive

Q: And the Potency [1]?
A: inactive

Q: And the Potency [2]?
A: inactive

Q: With `CO[C@@H]1[C@@H](OC2OC(C)C(OC3CC(C)(O)C(OC(=O)CC(C)C)C(C)O3)C(N(C)C)C2O)[C@@H](CC=O)C[C@@H](C)C(=O)/C=C\C2O[C@H]2C[C@@H](C)OC(=O)C[C@H]1OC(C)=O` (stereo not given in full) as the molecule, how does the Potency [19] read?
A: inactive

Q: And the Potency [1]?
A: inactive

Q: And the Potency ([20]; parasite line A)?
A: 11.2 µM (active)

Q: And the Potency ([20]; parasite line B)?
A: 10 µM (active)

Q: With `CO[C@H]1/C=C\O[C@@]2(C)Oc3c(C)c(O)c4c(O)c(c(/C=N/N5CCN(C6CCCC6)CC5)c(O)c4c3C2=O)NC(=O)/C(C)=C\C=C/[C@H](C)[C@H](O)[C@@H](C)[C@@H](O)[C@@H](C)[C@H](OC(C)=O)[C@@H]1C` as the molecule, how does the Potency [2] read?
A: 10 µM (active)

Q: With `CCOc1ccc(Cc2cc([C@@]34OC[C@@](CO)(O3)[C@@H](O)[C@H](O)[C@H]4O)ccc2Cl)cc1` as the molecule, how does the Potency [2] read?
A: inactive

Q: Which Potency [4] does the source give for `COc1c2ccoc2cc2oc(=O)ccc12` here?
A: > 92 µM (inactive)

Q: What about the Potency [5] of the same molecule?
A: > 92 µM (inactive)

Q: What about the Potency [6] of the same molecule?
A: > 92 µM (inactive)

Q: And the Potency [7]?
A: inactive

Q: And the activity change, negative = cytotoxicity [8]?
A: -14.2% (inactive)

Q: What about the outcome [10] of the same molecule?
A: inactive

Q: What about the outcome [12] of the same molecule?
A: inactive

Q: And the max response [13]?
A: -1.57%

Q: And the activation [14]?
A: 1.47% (inactive)

Q: And the max response [15]?
A: -2.53% (inactive)

Q: And the Potency [16]?
A: inactive

Q: And the max response [17]?
A: -2.26% (inactive)

Q: What about the Potency [18] of the same molecule?
A: inactive
